Measured values reported in PubChem BioAssay AID1159580 (chemical genetic matrix, 2015).
Where “and” joins values, the source holds several entries; their conditions need not be identical. Equal entries are not always repeated. The campaign covered roughly 5,500 compounds. About 2,000 (36%) were called active. Not shown: some 18% with an inconclusive outcome. No stated cut-off is given here; in the data, active means normalized growth mostly below about 0.91 (no sharp cut-off); inconclusive means no clear call, values can overlap the other calls; inactive means mostly above about 0.92. The list shows a part of the results.

Assay: chemical genetic growth profiling, strain panel (AID 1159580);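 further: tested at 20 µM; growth read once vehicle control cultures reached saturation at 30 °C; 1 = growth at the plate median or of vehicle wells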
Conditions: S. cerevisiae deletion strains, growth OD

Measured: normalized growth

CO/N=C(\C(=O)NC1C(=O)N2C(C(=O)O)=C(COC(N)=O)CSC12)c1ccco1 (configuration not stated)
0.0514 (active) and 1.05 (inactive): locus YHR030C, strain SLT2, stronger effect = lower value
inactive: locus YAL021C, strain ccr4, stronger effect = lower value 0.988 | locus YAL026C, strain drs2, stronger effect = lower value 0.984 | locus YAL030W, strain snc1, stronger effect = lower value 0.977 | locus YBL061C, strain skt5, stronger effect = lower value 0.967 | locus YBR009C, strain hhf1, stronger effect = lower value 0.985 | locus YBR023C, strain chs3, stronger effect = lower value 0.964 | locus YBR171W, strain sec66, stronger effect = lower value 0.958 | locus YBR231C, strain swc5, stronger effect = lower value 0.971 | locus YBR279W, strain paf1, stronger effect = lower value 0.975 | locus YCL011C, strain gbp2, stronger effect = lower value 0.968 | locus YCL016C, strain dcc1, stronger effect = lower value 0.969 | locus YCL061C, strain MRC1, stronger effect = lower value 0.969 | locus YCL069W, strain vba3, stronger effect = lower value 0.977 | locus YCR088W, strain abp1, stronger effect = lower value 0.975 | locus YDL005C, strain med2, stronger effect = lower value 0.969 | locus YDL040C, strain nat1, stronger effect = lower value 0.981 | locus YDR001C, strain nth1, stronger effect = lower value 0.976 | locus YDR069C, strain doa4, stronger effect = lower value 0.988 | locus YDR137W, strain rgp1, stronger effect = lower value 0.945 | locus YDR159W, strain sac3, stronger effect = lower value 0.99 | locus YDR195W, strain ref2 1 | locus YDR297W, strain sur2, stronger effect = lower value 0.972 | locus YDR334W, strain swr1, stronger effect = lower value 0.966 | locus YDR335W, strain msn5, stronger effect = lower value 0.975 | locus YDR392W, strain spt3, stronger effect = lower value 0.894 | locus YEL003W, strain gim4, stronger effect = lower value 0.997 | locus YEL037C, strain rad23, stronger effect = lower value 0.967 | locus YEL061C, strain CIN8 (second series), stronger effect = lower value 0.976 | locus YER015W, strain faa2, stronger effect = lower value 0.968 | locus YER016W, strain bim1, stronger effect = lower value 0.992 | locus YER111C, strain swi4, stronger effect = lower value 0.976 | locus YER155C, strain BEM2 (second series), stronger effect = lower value 0.969 | locus YFR010W, strain ubp6, stronger effect = lower value 0.966 | locus YGL167C, strain pmr1, stronger effect = lower value 0.96 | locus YGL173C, strain kem1, stronger effect = lower value 0.969 | locus YGL227W, strain vid30, stronger effect = lower value 0.978 | locus YGL240W, strain doc1, stronger effect = lower value 0.989 | locus YGL253W, strain hxk2, stronger effect = lower value 0.99 | locus YHR013C, strain ard1, stronger effect = lower value 0.964 | locus YHR027C, strain rpn1, stronger effect = lower value 0.978 | locus YHR079C, strain IRE1, stronger effect = lower value 1.08 | locus YHR142W, strain chs7, stronger effect = lower value 0.926 | locus YJL092W, strain hpr5, stronger effect = lower value 0.98 | locus YJL095W, strain BCK1 (second series), stronger effect = lower value 0.98 | locus YJL115W, strain asf1, stronger effect = lower value 0.983 | locus YJL129C, strain trk1, stronger effect = lower value 0.971 | locus YJL154C, strain vps35, stronger effect = lower value 0.971 | locus YJL164C, strain tpk1, stronger effect = lower value 0.977 | locus YJL166W, strain qcr8, stronger effect = lower value 0.962 | locus YJL187C, strain SWE1, stronger effect = lower value 0.971 | locus YJR066W, strain TOR1, stronger effect = lower value 0.972 | locus YKL160W, strain elf1, stronger effect = lower value 0.961 | locus YKR026C, strain gcn3, stronger effect = lower value 0.98 | locus YKR091W, strain srl3, stronger effect = lower value 0.98 | locus YLL001W, strain dnm1, stronger effect = lower value 0.944 | locus YLL026W, stronger effect = lower value 0.991 | locus YLL041C, strain sdh2, stronger effect = lower value 0.971 | locus YLR027C, strain aat2, stronger effect = lower value 0.981 | locus YLR113W, strain HOG1, stronger effect = lower value 1.07 | locus YLR221C, strain rsa3, stronger effect = lower value 0.956 | locus YLR258W, strain gsy2, stronger effect = lower value 0.975 | locus YLR262C, strain YPT6 (second series), stronger effect = lower value 0.967 | locus YLR320W, strain mms22, stronger effect = lower value 0.93 | locus YLR342W, strain FKS1, stronger effect = lower value 0.972 | locus YLR357W, strain rsc2, stronger effect = lower value 0.963 | locus YLR370C, strain arc18, stronger effect = lower value 0.963 | locus YLR384C, strain iki3, stronger effect = lower value 0.968 | locus YML120C, strain ndi1, stronger effect = lower value 0.965 | locus YMR058W, strain fet3, stronger effect = lower value 0.968 | locus YMR125W, strain sto1, stronger effect = lower value 0.979 | locus YMR129W, stronger effect = lower value 0.983 | locus YMR205C, strain PFK2, stronger effect = lower value 0.949 | locus YMR231W, strain pep5, stronger effect = lower value 0.968 | locus YNL071W, strain lat1, stronger effect = lower value 0.974 | locus YNL183C, strain NPR1, stronger effect = lower value 0.966 | locus YNL209W, strain ssb2, stronger effect = lower value 0.985 | locus YNL248C, strain rpa49, stronger effect = lower value 0.966 | locus YNL322C, strain KRE1 (second series), stronger effect = lower value 0.969 | locus YNR049C, strain mso1, stronger effect = lower value 0.978 | locus YOR001W, strain rrp6, stronger effect = lower value 0.984 | locus YOR070C, strain gyp1, stronger effect = lower value 0.988 | locus YOR080W, strain dia2, stronger effect = lower value 0.986 | locus YOR083W, strain WHI5, stronger effect = lower value 0.953 | locus YOR106W, strain vam3, stronger effect = lower value 0.951 | locus YOR231W, strain MKK1, stronger effect = lower value 1.06 | locus YOR265W, strain rbl2, stronger effect = lower value 0.991 | locus YOR270C, strain vph1, stronger effect = lower value 0.96 | locus YOR290C, strain snf2, stronger effect = lower value 0.958 | locus YPL051W, strain arl3, stronger effect = lower value 0.97 | locus YPL078C, strain atp4, stronger effect = lower value 0.957 | locus YPL106C, strain sse1, stronger effect = lower value 0.941 | locus YPL240C, strain hsp82, stronger effect = lower value 0.982 | locus YPL256C, strain CLN2, stronger effect = lower value 1.07
0.0608 (active) and 1.03 (inactive): locus YJL095W, strain BCK1, stronger effect = lower value
active: locus YBR021W, strain FUR4, stronger effect = lower value 0.0938 | locus YBR229C, strain ROT2, stronger effect = lower value 0.0259 | locus YCL029C, strain bik1, stronger effect = lower value 0.0647 | locus YDL035C, strain GPR1, stronger effect = lower value 0.0509 | locus YDL074C, strain BRE1, stronger effect = lower value 0.0872 | locus YDL101C, strain DUN1, stronger effect = lower value 0.0518 | locus YDL185W, strain tfp1, stronger effect = lower value 0.0709 | locus YDL192W, strain arf1, stronger effect = lower value 0.0602 | locus YDR101C, strain arx1, stronger effect = lower value 0.0636 | locus YDR162C, strain NBP2, stronger effect = lower value 0.0497 | locus YDR318W, strain mcm21, stronger effect = lower value 0.062 | locus YDR388W, stronger effect = lower value 0.0594 | locus YDR502C, strain sam2, stronger effect = lower value 0.057 | locus YEL061C, strain CIN8, stronger effect = lower value 0.0491 | locus YER110C, stronger effect = lower value 0.0738 | locus YER155C, strain BEM2, stronger effect = lower value 0.0713 | locus YER167W, strain BCK2, stronger effect = lower value 0.0538 | locus YGL078C, strain dbp3, stronger effect = lower value 0.387 | locus YGL086W, strain mad1, stronger effect = lower value 0.0523 | locus YGL248W, strain PDE1, stronger effect = lower value 0.0434 | locus YGR135W, strain pre9, stronger effect = lower value 0.0617 | locus YGR252W, strain gcn5, stronger effect = lower value 0.126 | locus YHR079C, strain IRE1 (second series), stronger effect = lower value 0.0616 | locus YHR094C, strain hxt1, stronger effect = lower value 0.0582 | locus YHR129C, strain ARP1, stronger effect = lower value 0.056 | locus YHR200W, strain rpn10, stronger effect = lower value 0.0599 | locus YIL066C, strain RNR3, stronger effect = lower value 0.0444 | locus YIL073C, strain SPO22, stronger effect = lower value 0.121 | locus YIL125W, strain kgd1, stronger effect = lower value 0.161 | locus YIR030C, strain dcg1, stronger effect = lower value 0.0751 | locus YJL134W, strain LCB3, stronger effect = lower value 0.0455 | locus YJL168C, strain set2, stronger effect = lower value 0.0569 | locus YJL187C, strain SWE1 (second series), stronger effect = lower value 0.0486 | locus YJR043C, strain POL32, stronger effect = lower value 0.0695 | locus YKL009W, strain mrt4, stronger effect = lower value 0.311 | locus YKL068W, stronger effect = lower value 0.575 | locus YKL085W, strain MDH1 (second series), stronger effect = lower value 0.0978 | locus YKL085W, strain MDH1, stronger effect = lower value 0.0978 | locus YKL190W, strain CNB1, stronger effect = lower value 0.0476 | locus YKR001C, strain vps1, stronger effect = lower value 0.0619 | locus YLR039C, strain RIC1, stronger effect = lower value 0.0948 | locus YLR058C, strain SHM2, stronger effect = lower value 0.0436 | locus YLR102C, strain apc9, stronger effect = lower value 0.0609 | locus YLR262C, strain YPT6, stronger effect = lower value 0.107 | locus YLR268W, strain sec22, stronger effect = lower value 0.0592 | locus YLR330W, strain CHS5, stronger effect = lower value 0.053 | locus YLR342W, strain FKS1 (second series), stronger effect = lower value 0.0595 | locus YLR371W, strain rom2, stronger effect = lower value 0.0612 | locus YLR418C, strain cdc73, stronger effect = lower value 0.096 | locus YML016C, strain PPZ1, stronger effect = lower value 0.0484 | locus YML032C, strain rad52, stronger effect = lower value 0.0647 | locus YML124C, strain tub3, stronger effect = lower value 0.0613 | locus YMR078C, strain ctf18, stronger effect = lower value 0.0716 | locus YMR223W, strain ubp8, stronger effect = lower value 0.0609 | locus YMR263W, strain SAP30, stronger effect = lower value 0.0627 | locus YMR307W, strain GAS1, stronger effect = lower value 0.13 | locus YNL067W, strain RPL9B, stronger effect = lower value 0.0518 | locus YNL233W, strain BNI4, stronger effect = lower value 0.061 | locus YNL250W, strain rad50, stronger effect = lower value 0.297 | locus YNL271C, strain bni1, stronger effect = lower value 0.224 | locus YNL298W, strain CLA4, stronger effect = lower value 0.235 | locus YNL307C, strain MCK1, stronger effect = lower value 0.0668 | locus YNL322C, strain KRE1, stronger effect = lower value 0.0494 | locus YNR052C, strain pop2, stronger effect = lower value 0.0644 | locus YOL012C, strain htz1 0.173 | locus YOL147C, strain pex11, stronger effect = lower value 0.0578 | locus YOR061W, strain CKA2, stronger effect = lower value 0.0318 | locus YOR069W, strain VPS5, stronger effect = lower value 0.0536 | locus YOR136W, strain idh2, stronger effect = lower value 0.067 | locus YOR144C, strain elg1, stronger effect = lower value 0.0595 | locus YOR184W, strain ser1, stronger effect = lower value 0.062 | locus YOR316C, strain cot1, stronger effect = lower value 0.0579 | locus YPR119W, strain clb2, stronger effect = lower value 0.0597 | locus YPR141C, strain kar3, stronger effect = lower value 0.56 | locus YPR163C, strain tif3, stronger effect = lower value 0.0674 | locus YPR167C, strain met16, stronger effect = lower value 0.0656 | strain wtn01, stronger effect = lower value 0.0569
